Structures are written as SMILES. Among all 52,000 compounds or so, about 4,300 (8.3%) were called active. The entries come from a sample that favours actives as a whole. Values without a mark were called inactive. Cut-off read from the data, not from the text of the source: active = survival mostly below about 52% (no sharp cut-off); inactive = mostly above about 56%.

This experiment relates to DeltatarO mutant. Description: growth inhibition of S. aureus wild type versus tarO mutant, primary screen, teichoic acid synthesis inhibitors, RN4220, OD600 (AID 463173). The settings on record: OD600, 18 h, hits give low values, screened at 18.75 µg/mL (by protocol).
For the molecule `CCCN1CCN(C(=O)Cn2ncc3c4ccccc4n(Cc4cccc(Cl)c4)c3c2=O)CC1`, the survival was 72%.
Next, `COc1cc(OC)cc(C(=O)Nc2c(C(=O)Nc3ccc(F)cc3)oc3ccccc23)c1`: 62%.
Next, `Cc1ccc(NC(=O)CSc2nc(C)c(Cc3ccccc3)c(=O)[nH]2)cc1C`: 84%; `O=C(OCc1ccccc1)Sc1nnc(-c2ccccc2Cl)o1`: 90%.
The figure for `COC(=O)Cc1c(C)nc2nc(-c3ccc(C)cc3)[nH]n2c1=O` is 92%; for `CCCCC12CN3CC(C)(CN(C1)C3c1cc(Br)ccc1O)C2=O` (configuration not stated) it is 72%; for `O=c1cc(CN2CCN(S(=O)(=O)c3ccc(Cl)cc3)CC2)nc2sc(-c3ccccc3F)nn12` it is 104%.
Take `COc1ccc(Cl)cc1NC(=O)CCS(=O)(=O)c1nc(-c2cccs2)cc(C(F)(F)F)n1`: the survival was 63%.
Next, `CCOc1cccc(C2Nc3ccccc3-c3cc(C)nn32)c1O` (configuration not stated): 195%; `COCCNC(=O)CCCn1c(SCc2ccccc2C)nc2c(sc3ccccc32)c1=O`: 97%.
Turning to `COc1cccc(Cc2nc3ccccc3nc2SCC(=O)N2CCCCC2C)c1` (configuration not stated), the survival was 79%.
As for `O=c1ccc(-c2ccccc2)nn1Cc1c(F)cccc1Cl`, the survival was 55%.
Consider `Cc1noc(-c2ccc(N3CCCCC3C)c([N+](=O)[O-])c2)n1` (configuration not stated), for which the survival was 108%.
Turning to `O=C(CCn1c(=O)c2cccn2c2cccnc21)NCc1ccccc1F`, the survival was 100%.
As to `CCOc1ccc(OCC)c(-n2cnnn2)c1`, the survival is 71%.
As to `CCN(CC)S(=O)(=O)c1ccc2c(c1)N(CC(=O)N(C)Cc1ccccc1)C(=O)CO2`, the survival is 82%.
For the molecule `COc1ccc(N2CC(NC(=O)Cc3cccs3)CC2=O)cc1OC` (configuration not stated), the survival is 94%.
Regarding `Cc1ccc(NC(=O)Cn2c(CCC(=O)O)ccc2-c2cccs2)cc1`, the survival is 56%.
Next, `CC(=O)c1cccc(NC(=O)c2ccc3c(c2)CCN3S(=O)(=O)c2ccccc2)c1`: 44% (active); `Cc1cccc(CNC(=O)c2cnc3c(-c4cccc(C)c4)c(C)nn3c2C)c1`: 17% (active).
Next, `CCn1c(CNc2ccc(C)cc2)nnc1SCc1ccccc1`: 115%; `Oc1ccc(Nc2nc(-c3ccc(O)cc3)cs2)cc1`: 1% (active).
For the molecule `COc1ccc(NC(=O)c2oc3ccc(S(=O)(=O)N4CCCCC4)cc3c2C)cc1`, the survival was 87%.
Regarding `O=C(Nc1ccccc1)N(Cc1cccc(Cl)c1)c1ccccn1`, the survival is 37% (active).
Next, `Cc1nn(-c2ccccc2)c2sc(C(=O)N3CCOCC3)cc12`: 89%.
The figure for `COc1ccccc1C(=O)Nc1nnc(SCc2cc(=O)c3cc(Cl)ccc3[nH]2)s1` is 62%.
Next, `CCOC(=O)c1ccc(NC(=O)CSc2ccc(-c3sc(C)nc3C)nn2)cc1`: 37% (active); `CCOC(=O)c1cc(-c2ccccc2)n(CCC(=O)Nc2ccc(OC)c(Cl)c2)c1C`: 92%; `COc1cc2oc(=O)c(CC(=O)NCc3ccc(OC)c(OC)c3)c(C)c2cc1Cl`: 71%.
Take `CCN(CC)N=Nc1ccc(S(=O)(=O)N2CCSC2C(=O)O)cc1` (configuration not stated): the survival was 103%.
Next, `Cc1ccc(S(=O)(=O)c2nnn3c2nc(NCc2ccc4c(c2)OCO4)c2sccc23)cc1`: 113%; `CCc1ccccc1N1CC(c2nc3ccccc3n2Cc2cccc(C)c2)CC1=O` (configuration not stated): 66%.
The figure for `COc1cc(-c2nc(-c3ccccc3)c(-c3ccc(Br)cc3)[nH]2)cc(OC)c1O` is 0% (active); for `CCCN1C(=O)c2[nH]nc(-c3ccccc3O)c2C1c1ccc(OCc2ccccc2)c(OC)c1` (configuration not stated) it is 44% (active).
Consider `Cc1nn(CCC(=O)Nc2cccc(C#N)c2)c(C)c1S(=O)(=O)N1CCCCC1`, for which the survival was 88%.
Next, `Cc1ccc(N2CC(c3nnc(NC(=O)c4ccco4)s3)CC2=O)cc1Cl` (configuration not stated): 77%.
Next, `Nc1ncnc2nc(SCCO)[nH]c12`: 63% (active).
The figure for `COc1ccc(CCNC(=O)CCn2c(=O)c3cccn3c3ccc(F)cc32)c(OC)c1OC` is 39% (active); for `CCOc1ccc(-c2nnc(SCC(=O)c3ccc(F)cc3)n2-c2ccccc2)cc1` it is 168%; for `COc1ccc(NC(=O)c2sc3nc[nH]c(=O)c3c2C)cc1Cl` it is 99%.
For the molecule `C=CCNc1nc(Cl)nc(Cl)n1`, the survival is 99%.
The figure for `Cc1ccc(CNC(=O)c2c(-c3cccc(Br)c3)noc2C)o1` is 87%; for `Cc1ccc(Cl)cc1N1CCN(C(=O)C2CCN(S(=O)(=O)c3cn(C)cn3)CC2)CC1` it is 98%; for `COc1ccc(-c2noc(-c3nnn(-c4ccc(C(C)C)cc4)c3C)n2)cc1OC` it is 67%.
The figure for `Cc1cccc(-c2nc(S(=O)(=O)c3ccc(F)cc3)c(N3CCN(c4ccccc4)CC3)o2)c1` is 110%; for `CC1=C(c2ccc(C(C)C)cc2)S(=O)(=O)NC1=NCc1ccccc1C` it is 77%.
As for `CCc1ccc(-c2cn3c(n2)sc2cc(C(=O)NCCc4ccc(OC)cc4OC)ccc23)cc1`, the survival is 59%.
For `COc1ccccc1OCC(=O)N(Cc1ccco1)Cc1ccccc1F`, the survival was 64%.
Next, `O=C(CSc1c2c(nc3cc(Cl)ccc13)CCCC2)N1CCN(c2ccccc2F)CC1`: 50%; `CC(C)c1noc(-c2ccccc2OCC(=O)Nc2ccc([N+](=O)[O-])cc2)n1`: 61%; `CC(C)Cn1c(SCc2cccc(F)c2)nc2ccsc2c1=O`: 74%.
Next, `CCC(=O)Nc1ccc(C(=O)Nc2c[nH]c(=O)[nH]c2=O)cc1`: 85%; `O=C(Oc1ccc2c(c1)OCO2)c1cccc(S(=O)(=O)N2CCCC2)c1`: 58%; `Cc1cc(=O)n2nc(N3CCC(C(=O)NCc4ccccc4Cl)CC3)sc2n1`: 87%.
Next, `O=C(Nc1ccccc1C(=O)O)c1cccc(S(=O)(=O)N2CCCC2)c1`: 87%.
`CCOc1ccc(C(c2c(O)cc(C)n(CCOC)c2=O)N2CCC(C)CC2)cc1` (configuration not stated): the survival is 73%.
Take `CSCCC(NS(=O)(=O)c1ccc2c(c1)oc(=O)n2C)C(=O)Nc1ccc(Cl)cc1` (configuration not stated): the survival was 94%.
Next, `COc1cc(Cl)c(C)cc1Nc1nc2ccccc2c2nnc(C)n12`: 124%.
Next, `N/C(=N/OC(=O)c1ccccc1)c1ccccn1`: 87%.
On to `CCCCSc1nc(O)c(CCC(C)C)c(=O)[nH]1`, for which the survival is 60%.
The figure for `Cc1ccc(CSc2nc3ccsc3c(=O)n2CCC(C)C)cc1` is -5% (active); for `CCc1ccc(-c2[nH]c3c(c2-c2sc(C)c(C(=O)OC)c2O)c(=O)[nH]c(=O)n3C)cc1` it is 23% (active).
In the case of `CCOC(=O)c1cccc(NC(=O)Nc2c(C)n(C)n(-c3ccccc3)c2=O)c1`, the survival was 94%.
For `COC(=O)c1ccccc1NC(=O)c1cn2c3c(ccc(Cl)c3c1=O)OC(C)C2` (configuration not stated), the survival is 84%.
Next, `Cc1ccc(C)c(N2CCN(C(=O)Cn3cnc4nc5c(cc4c3=O)CCCC5)CC2)c1`: 87%.
For the molecule `Nc1n[nH]c2nc(C(F)(F)F)cc(=O)n12`, the survival was 62%.
As to `Cn1cc(C(=O)N2CCN(c3cccc(C(F)(F)F)c3)CC2)c2c3ccccc3n(C)c2c1=O`, the survival is 20% (active).
In the case of `Cc1ccc(S(=O)(=O)c2nc(-c3ccco3)oc2SCc2ccccc2Cl)cc1`, the survival was 61%.
Turning to `CCC(=O)n1nc(-c2ccccc2)nc1N`, the survival is 104%.
Next, `CCCCN(c1ccccc1)S(=O)(=O)c1cc2c3c(c1)C(C)C(=O)N3CCC2` (configuration not stated): 69%; `COCCNC(=O)CCc1c(C)n(C)c2cc(-c3cc(OC)c(OC)c(OC)c3)nn2c1=O`: 25% (active); `Cc1ccc(-c2csc(/C(C#N)=C/c3ccccc3Cl)n2)cc1`: 21% (active).
`CC(CCc1ccccc1)NC(=O)Cn1ncc2c3ccccc3n(Cc3cccc(Cl)c3)c2c1=O` (configuration not stated): the survival was 95%.
As to `COC(=O)c1c(NC(=O)Cc2coc3ccc(C)cc23)sc2c1CCC2`, the survival was 59%.
Next, `COc1ccc(-c2noc(CC(=O)N(C)c3cc(Cl)c(OC)cc3OC)n2)cc1`: 82%.
The figure for `O=C(Nc1ccc(F)cc1)c1ccc(CN2CC(=O)N3CCCCC3C2=O)cc1` (configuration not stated) is -4% (active).
Next, `O=C(CSc1ccc(-c2ccccn2)nn1)Nc1ccc(F)cc1F`: 38%.
With `O=C(NCc1ccc(Cl)cc1)c1cc2ccccc2o1`, the survival is 61% (active).
In the case of `Cc1c(Cl)cccc1NC(=O)CN(CCc1ccccc1)S(=O)(=O)c1ccccc1`, the survival was 49%.
For `COc1ccc(C)cc1NC(=O)CCc1c(C)nn(-c2ccc(N3CCCCC3)nn2)c1C`, the survival is 78%.
The figure for `CCOc1cc(-c2nc(-c3ccc(-c4ccc(C)cc4)nc3OC)no2)cc(OCC)c1OCC` is 69% (active); for `CC1=C(C(=O)Nc2ccccc2)C(c2ccc(C(=O)O)cc2)n2nc(SCC(=O)c3ccc(C)cc3)nc2N1` (configuration not stated) it is 82%; for `CCc1c(C)sc2c1CCN(C(=O)Nc1ccccc1C(=O)OC)C2c1ccc(F)cc1` (configuration not stated) it is 105%.
`CCOc1ccc(NC(=O)CSc2oc(-c3cccs3)nc2S(=O)(=O)c2ccc(Cl)cc2)cc1`: the survival was 63%.
With `O=c1ccnc(NCCc2ccccc2)[nH]1`, the survival is 104%.
With `COc1cc(CN2CCN(C(=O)c3cccc4ccccc34)CC2)cc(OC)c1OC`, the survival was 72%.
Turning to `Cc1ccccc1OCC(=O)N1CCC(c2nc3ccccc3s2)CC1`, the survival is 51%.
Regarding `COc1ccc2nc(N(Cc3cccnc3)C(=O)COc3ccccc3)sc2c1`, the survival was 90%.
The figure for `O=C(c1ccc2c(c1)OCCO2)N(Cc1cccnc1)c1nc2c(F)cc(F)cc2s1` is 88%; for `CCN(CC)C(=O)Cn1c(=O)n(Cc2ccc(C(=O)NCCc3ccc(OC)c(OC)c3)cc2)c(=O)c2ccccc21` it is 104%; for `Cc1cccc2cc(CN(Cc3ccco3)C(=O)c3ccccc3)c(=O)[nH]c12` it is 95%.
Next, `CCn1c(=O)cc(OCC(=O)N(C)c2ccc(OC)cc2)c2ccccc21`: 72%.
The figure for `CCOC(=O)C1CCCN(C(=O)c2cc3c(=O)[nH]c4ccc(C)cc4c3s2)C1` (configuration not stated) is 51%; for `CCn1c(SCc2cccc(Br)c2)nnc1-c1nonc1NC(C)=O` it is 108%.
On to `COc1ccc(NCc2cc3cc4c(cc3n(CC(=O)Nc3ccc(C)cc3)c2=O)OCO4)cc1`, for which the survival is 67%.
The figure for `O=S1(=O)CCC(N2C(=S)SC3CS(=O)(=O)CC32)C1` (configuration not stated) is 96%.
On to `COc1cc(OC)cc(C(=O)Nc2cc(-c3nc4ccccc4[nH]3)ccc2C)c1`, for which the survival was 44% (active).

The values are drawn from PubChem BioAssay AID463173 (ICCB-Longwood Screening Facility, Harvard Medical School, 2010).
